For some of these results: Potency and affinity values are given separately. Active and inactive are the calls of the source.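 Rule for the calls, unless noted: active = calcium signal cut by more than 3 SD below the full-agonist control yet still positive, in both repeats and the earlier primary screen; inactive = the rest.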
Legend:
[1] = test system: TRPC4 beta (transient receptor potential cation channel C4), mouse; test: TRPC4 cation channel opening, retest – cell-based, Fluo4 calcium, HEK293 TRPC4beta/mu-opioid, duplicates, 10 µM, confirmation (AID 2426;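 active = fluorescence ratio normalized to control raised more than 50% in primary screen plus both repeat runs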); settings: Fluo4 calcium fluorescence, at 10 µM; active compounds read high
[2] = test system: transient receptor potential cation channel C4 beta (TRPC4), mouse; test: TRPC4 cation channel opening, second retest – cell-based, second round, Fluo4, HEK293 TRPC4beta/mu-opioid, 1 µM, confirmation (AID 2461;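 active = primary screen active and over 50% activation in each of two duplicate runs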); settings: Fluo4 calcium fluorescence, at 1 µM; active compounds read high
[3] = test system: TRPC4 (transient receptor potential cation channel C4 beta), mouse; test: potentiation of DAMGO EC20 TRPC4 response – cell-based, second round, Fluo-4, HEK293 TRPC4beta/mu-opioid, 1 µM, confirmation (AID 2554;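 active = primary screen hit whose fluorescence ratio, in both repeats, exceeds the weak agonist control mean by 3 SD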); settings: DAMGO EC20, Fluo-4 calcium flux, at 1 µM; active compounds read high
[4] = test system: TRPC4 beta (transient receptor potential cation channel C4), mouse; test: potentiation of DAMGO EC20 TRPC4 response – cell-based, Fluo-4, HEK293 TRPC4beta/mu-opioid, confirmation (AID 2555;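 active = primary screen hit whose calcium fluorescence ratio, in both repeats, exceeds the weak agonist control mean by 3 SD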); settings: DAMGO EC20, Fluo-4 calcium flux, at 10 µM; active compounds read high
[5] = biological target: Short transient receptor potential channel 4 (Mus musculus) (UniProt Q9QUQ5); test: blockers of DAMGO-evoked TRPC4 calcium flux – cell-based, Fluo4, HEK293 TRPC4beta/mu-opioid, confirmation (AID 2636); settings: at 10 µM; active compounds read high
[6] = biological target: Short transient receptor potential channel 4 (Mus musculus) (UniProt Q9QUQ5); test: blockers of DAMGO-evoked TRPC4 calcium flux – cell-based, second round, Fluo4, HEK293 TRPC4beta/mu-opioid, 1 µM, confirmation (AID 2637;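 active = calcium signal ratio cut to more than 3 SD under the fully stimulated control mean yet still positive, in both repeats and the primary screen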;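 for inhibition: percent of integrated ratio relative to wells lacking test compound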); settings: at 1 µM; active compounds read high
[7] = biological target: Short transient receptor potential channel 4 (Mus musculus) (UniProt Q9QUQ5); test: calcium entry via TRPC4 opening agents – cell-based, HEK293 TRPC4/mu-opioid, Fluo-4 calcium, dose response (AID 434937;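 active = primary screen activator hit with a dose response curve and TRPC4 channel activation at any tested dose; inactive = no activation, no dose response, or not a primary hit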)
[8] = biological target: Short transient receptor potential channel 4 (Mus musculus) (UniProt Q9QUQ5); test: potentiation of DAMGO-evoked TRPC4 calcium signal – cell-based, HEK293 TRPC4/mu-opioid, Fluo-4 calcium, EC20 DAMGO, dose response (AID 434941;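 active = earlier screen potentiator hit that boosts the TRPC4 ion channel at some dose, with a dose response; inactive = no potentiation, no dose response, or not a prior hit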;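 note: calcium entry triggered by an EC20 dose of DAMGO at the co-expressed mu-opioid receptor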)
[9] = biological target: Short transient receptor potential channel 6 (Mus musculus) (UniProt Q61143); test: TRPC6 blockade by TRPC4 inhibitor hits – cell-based, HEK293, membrane potential dye, duplicate, selectivity assay for TRPC4 inhibitor project, confirmation (AID 434948;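 active = active in primary screen and both duplicates, each dropping signal beyond three positive-control SD with fluorescence still positive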); settings: HEK293 TRPC6, membrane potential dye fluorescence, at 10 µM, stimulated with maximal-effect acetylcholine; active compounds read high
[10] = biological target: Short transient receptor potential channel 6 (Mus musculus) (UniProt Q61143); test: TRPC6 opening by TRPC4 activator hits – cell-based, HEK293, membrane potential dye, duplicate, selectivity assay for TRPC4 activator project, confirmation (AID 434950;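 active = membrane potential signal rise above negative control mean plus 3 SD in both duplicates, also active in the earlier TRPC4 screen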); settings: HEK293 TRPC6, membrane potential fluorescence, at 10 µM; activation: active compounds read high; outcome: activation
[11] = biological target: Short transient receptor potential channel 6 (Mus musculus) (UniProt Q61143); test: positive modulators of mouse TRPC6 channel – HEK293 cells, membrane potential dye, duplicate, selectivity assay for TRPC4 potentiator project, confirmation (AID 434952;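 active = compound raising the membrane signal above positive-control mean plus 3 SD in both repeats, and a primary screen hit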); settings: HEK293 TRPC6, membrane potential dye fluorescence, at 10 µM, maximal acetylcholine added after compound; active compounds read high
[12] = biological target: Short transient receptor potential channel 4 (Mus musculus) (UniProt Q9QUQ5); test: calcium flux activators in TRPC4/5HT1a cells, counter-screen for TRPC4 activator project, cell-based, second counter screen, HEK293 TRPC4/5HT1a, Fluo-4 (AID 434977;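 active = calcium signal rise above buffer-control mean plus 5 SD in both duplicates, and also a hit in the primary screen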); settings: Fluo-4 calcium flux, at 10 µM; active compounds read high
[13] = serotonin-gated TRPC4 signal block – cell-based, second counter screen, HEK293 TRPC4/5HT1a, Fluo-4, counter-screen for TRPC4 inhibitor project, confirmation (AID 434978;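 active = primary screen active whose calcium signal fell more than 3 SD beyond the full-serotonin control mean in both duplicate plates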;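 for outcome: serotonin given first at submaximal then at maximal dose after compound preincubation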); settings: Fluo-4 calcium flux, at 10 µM, serotonin added to trigger calcium flux; active compounds read high
[14] = test system: TRPC4 (mouse), co-expressed with 5HT1a in HEK293; test: enhancement of serotonin-evoked TRPC4 response – cell-based, second counter screen, HEK293 TRPC4/5HT1a, Fluo-4, counter-screen for TRPC4 potentiator project, confirmation (AID 434979;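 active = signal rise over 3 SD above mean of control wells given weak agonist, in both repeats and first screen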); settings: Fluo-4 calcium flux, at 10 µM, serotonin added at its EC20 dose; active compounds read high
[15] = nonspecific calcium rise without TRPC4 – cell-based, HEK293 mu-opioid receptor line, counter-screen for TRPC4 activator project, confirmation (AID 449723;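 active = hit in primary screen, with calcium signal over 5 SD above buffer well mean in both duplicates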;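 note: counter screen cells carry the mu-opioid receptor alone and lack TRPC4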); settings: HEK293 mu-opioid cells, Fluo-4 calcium fluorescence, at 10 µM; active compounds read high
[16] = nonspecific potentiation of DAMGO calcium response – cell-based, HEK293 mu-opioid receptor line, counter-screen for TRPC4 allosteric potentiator project, confirmation (AID 449724;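 active = calcium signal rise more than 3 SD above the low-dose agonist control mean, in both duplicate plates and the primary screen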); settings: HEK293 mu-opioid receptor cells, Fluo-4 calcium flux, at 10 µM, compound added before EC20 DAMGO stimulus; active compounds read high

Measured: inhibition

Sequence of Short transient receptor potential channel 6 (Mus musculus) (Q61143 whole entry, looked up): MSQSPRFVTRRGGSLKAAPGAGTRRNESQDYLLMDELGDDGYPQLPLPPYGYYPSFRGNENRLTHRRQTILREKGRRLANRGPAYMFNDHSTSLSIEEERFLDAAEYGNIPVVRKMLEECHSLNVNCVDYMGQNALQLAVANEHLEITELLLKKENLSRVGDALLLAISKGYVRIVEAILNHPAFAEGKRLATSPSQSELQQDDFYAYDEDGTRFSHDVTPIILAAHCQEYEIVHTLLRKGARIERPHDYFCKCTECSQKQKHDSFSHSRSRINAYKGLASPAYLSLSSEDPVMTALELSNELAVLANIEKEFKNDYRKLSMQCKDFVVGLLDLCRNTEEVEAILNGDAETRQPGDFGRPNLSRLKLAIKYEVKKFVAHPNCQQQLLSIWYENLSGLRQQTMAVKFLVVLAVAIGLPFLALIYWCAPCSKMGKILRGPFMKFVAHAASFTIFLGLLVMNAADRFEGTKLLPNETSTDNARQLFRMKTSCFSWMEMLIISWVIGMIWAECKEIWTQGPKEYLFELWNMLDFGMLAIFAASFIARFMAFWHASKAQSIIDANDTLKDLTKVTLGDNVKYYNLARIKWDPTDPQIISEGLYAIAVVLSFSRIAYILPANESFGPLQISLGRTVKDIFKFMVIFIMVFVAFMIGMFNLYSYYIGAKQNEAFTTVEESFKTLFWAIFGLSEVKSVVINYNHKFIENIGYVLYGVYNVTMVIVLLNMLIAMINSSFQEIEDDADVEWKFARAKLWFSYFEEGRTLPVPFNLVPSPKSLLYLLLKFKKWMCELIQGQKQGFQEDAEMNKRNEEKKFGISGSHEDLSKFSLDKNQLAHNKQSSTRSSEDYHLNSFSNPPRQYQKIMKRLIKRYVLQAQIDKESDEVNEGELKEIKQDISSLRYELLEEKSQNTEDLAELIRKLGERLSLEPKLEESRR
Sequence of Short transient receptor potential channel 4 (Mus musculus) (Q9QUQ5 whole entry, looked up): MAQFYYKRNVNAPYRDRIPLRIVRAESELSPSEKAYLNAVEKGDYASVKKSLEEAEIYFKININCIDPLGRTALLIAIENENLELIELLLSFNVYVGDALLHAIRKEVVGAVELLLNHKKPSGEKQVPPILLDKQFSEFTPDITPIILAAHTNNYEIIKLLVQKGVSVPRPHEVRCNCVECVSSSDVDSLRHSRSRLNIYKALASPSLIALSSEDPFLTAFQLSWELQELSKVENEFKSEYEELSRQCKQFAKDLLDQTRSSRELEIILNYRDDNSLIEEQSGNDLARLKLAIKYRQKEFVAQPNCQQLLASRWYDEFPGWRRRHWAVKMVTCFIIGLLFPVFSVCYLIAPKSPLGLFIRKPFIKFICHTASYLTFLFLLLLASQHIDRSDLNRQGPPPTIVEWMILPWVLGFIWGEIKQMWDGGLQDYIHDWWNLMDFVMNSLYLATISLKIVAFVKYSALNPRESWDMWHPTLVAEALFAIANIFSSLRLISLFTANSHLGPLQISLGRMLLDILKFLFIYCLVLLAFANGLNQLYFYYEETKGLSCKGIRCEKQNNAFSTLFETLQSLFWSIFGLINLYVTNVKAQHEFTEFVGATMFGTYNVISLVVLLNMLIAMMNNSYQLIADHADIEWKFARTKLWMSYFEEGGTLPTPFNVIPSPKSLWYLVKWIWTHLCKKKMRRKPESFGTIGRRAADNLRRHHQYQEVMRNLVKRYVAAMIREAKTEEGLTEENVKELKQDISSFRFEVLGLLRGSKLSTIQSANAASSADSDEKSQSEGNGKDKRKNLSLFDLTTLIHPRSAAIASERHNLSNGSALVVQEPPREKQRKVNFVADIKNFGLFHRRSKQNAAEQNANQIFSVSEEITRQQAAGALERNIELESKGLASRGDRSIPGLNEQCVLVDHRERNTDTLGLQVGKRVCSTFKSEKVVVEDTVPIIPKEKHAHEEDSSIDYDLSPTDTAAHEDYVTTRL

CC(C)(C)c1cc2cccnc2n1Cc1ccccc1
active: [5] 95% | [6] 70% | [13] 15.4%
inactive: all other assays above

CCn1c(=O)n(CCOC)c(=O)c2c3c(sc21)CCCC3
active: [5] 91% | [6] 58% | [13] 16.2%
inactive: all other assays above

CN(Cc1cnn(C)c1)C(=O)c1ccc(OC2CCN(CCc3ccccc3)CC2)cc1
active: [5] 88% | [6] 59%
inactive: all other assays above

CC#CC[N+](C)(C)CCCCCCCCCCCC
active: [5] 97% | [6] 55% | [9] 36% | [13] 9.36%
inactive: all other assays above

COC(=O)CSc1nnc2n(-c3ccc(OC)cc3)c(=O)c3c4c(sc3n12)CCCCC4
active: [5] 95% | [13] 23%
inactive: all other assays above

O=C(Nc1ccccc1N1CCN(C(=O)c2ccc(Cl)cc2)CC1)c1cccc([N+](=O)[O-])c1
active: [5] 81% | [6] 52% | [13] 36.6%
inactive: all other assays above

CC(NC(=O)c1ccco1)C(c1cccs1)N1CCN(c2ccccc2)CC1 (stereo unspecified)
active: [5] 98% | [6] 51%
inactive: all other assays above

O=C(CN1CCCCC1)N=Nc1c(O)[nH]c2ccccc12
active: [5] 80% | [13] 33.5%
inactive: all other assays above

Cc1ccccc1N1CC(O)(c2cccs2)[N+]2=C1CCCC2 (stereo unspecified)
inactive: all assays above

O=C(CN1CCCCCC1)N1c2ccccc2Sc2ccccc21
active: [5] 79% | [6] 56% | [9] 21% | [13] 29.7%
inactive: all other assays above

O=C(C1CCN(CC2CC=CCC2)CC1)N(CCc1ccccc1)Cc1ccccc1 (stereo unspecified)
active: [5] 53% | [9] 32.5% | [13] 40.1%
inactive: all other assays above

Cn1c(=O)c2c(nc(SCc3cccnc3)n2Cc2ccc(F)cc2)n(C)c1=O
active: [5] 79% | [13] 22.8%
inactive: all other assays above

Cc1nn(-c2ccccc2)c2[nH]c(C(F)(F)F)cc(=O)c12
active: [5] 49% | [13] 31.7%
inactive: all other assays above

CC1(C)CC2CC(C)(CN2CC(O)COc2ccccc2)C1 (stereo unspecified)
active: [5] 86%
inactive: all other assays above

O=C(CN1CCCCC1)N1c2ccccc2Oc2ccccc21
active: [5] 95% | [13] 9.39%
inactive: all other assays above

CCN(CC)CCn1c2ccccc2c2cnc(N)c(C#N)c21
active: [5] 82% | [13] 32.9%
inactive: all other assays above

— PubChem BioAssay
